# Compound activity: PubChem, National Center for Advancing Translational Sciences (NCATS)
# An excerpt weighted towards active compounds, which were near 6.9% of everything screened.
# Giardia killer = Giardia lamblia killing. Giardia lamblia trophozoite viability. activity change, % at 7.66 µM, hits read low. actives 0.15% (n = 340,000). AID 540267; in the data active = activity change below about -80%; inconclusive = between about -30% and that limit;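 note: parasites exposed to compound for two days anaerobically before the ATP read; % is set by controls: 0 for no effect and ±100 for the full control effect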
#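 Viability, read as ATP luminescence: trophozoites at 100 cells/well, compound added, 48 hrs anaerobic at 37 deg C, then 15-30 min room-temperature development before reading.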
# MCF10A rereplic = induces DNA re-replication in MCF 10a normal breast cells | actives 2.9% (n = 350,000) | Potency, µM (top dose mostly 46.1 µM), for inactives: at the highest dose activity, positive = re-replication, usual class: activators | MCF 10A DNA re-replication, Hoechst nuclear intensity, 48 h; note: potency is the fitted concentration of half-maximal effect; % of control where 0% means no effect; nearly all actives have a fitted effect of over 50% in size
# KB-V1 cytotox = KB-V1 MDR subline cytotoxicity; Potency, µM (titrated, usually from 46.1 µM), usual class: cytotoxic; AID 1347076; KB-V1 MDR cells viability, CellTiter-Glo, 72 h; actives 3.4% (n = 400,000); note: potency is the fitted concentration of half-maximal effect; % is set by controls: 0 for no effect and ±100 for the full control effect; nearly all actives have a fitted effect of over 60% in size
#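 qHTS viability screen in drug-selected KB-V1 MDR cells: 72 h compound treatment at 37 degrees C, ATP luminescence end point.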
# SW480 rerep = DNA re-replication induction in SW480 cells | Potency, µM (series often up to 46.1 µM), inactives show at the highest dose re-replication activation, hits mostly activators | actives 1.8% (n = 340,000) | SW480 DNA re-replication, Hoechst DNA content imaging, 48 h; note: potency is the fitted concentration of half-maximal effect; % of control where 0% means no effect; nearly all actives have a fitted effect of over 55% in size
#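 Readout is total intensity of Hoechst-stained nuclei, excited at 405 nm and collected at 500-530 nm. Compound treatment lasted 48 hr at 37 C in 5% CO2 before staining.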
# ASM inhibitor = blocks human secretory acid sphingomyelinase | P17405 | actives 0.006% (n = 340,000) | AID 504937 | placental ASM, HMU-PC fluorogenic substrate, 60 min | Potency, µM (doses to about 57.5 µM), without a hit: at the highest dose activity change, negative = inhibition, actives largely listed as inhibitors; note: potency is the fitted concentration of half-maximal effect
# Target sequence (P17405 47-631 limits assumed): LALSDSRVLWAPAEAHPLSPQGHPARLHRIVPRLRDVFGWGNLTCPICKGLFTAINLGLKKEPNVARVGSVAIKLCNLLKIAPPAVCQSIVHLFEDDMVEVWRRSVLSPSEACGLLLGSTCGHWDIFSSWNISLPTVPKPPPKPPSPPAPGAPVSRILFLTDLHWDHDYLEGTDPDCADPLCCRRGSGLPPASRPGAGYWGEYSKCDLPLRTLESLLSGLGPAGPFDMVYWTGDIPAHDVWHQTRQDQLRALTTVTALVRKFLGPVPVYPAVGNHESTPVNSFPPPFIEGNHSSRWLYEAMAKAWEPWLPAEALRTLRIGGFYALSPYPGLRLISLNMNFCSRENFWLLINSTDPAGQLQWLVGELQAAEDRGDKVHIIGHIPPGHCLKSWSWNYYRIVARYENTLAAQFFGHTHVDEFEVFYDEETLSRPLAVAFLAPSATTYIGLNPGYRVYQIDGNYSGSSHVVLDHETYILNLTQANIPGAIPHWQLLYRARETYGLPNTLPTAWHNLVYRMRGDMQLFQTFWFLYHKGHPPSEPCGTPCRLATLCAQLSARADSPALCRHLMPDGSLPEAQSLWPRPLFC
#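 qHTS format. ASM enzyme prepared from human placenta hydrolyses the fluorogenic substrate HMU-PC0 (9 uM final) over 60 min at 37 °C after a 10 min compound preincubation.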
# KB-3-1 cytotox = KB-3-1 parental cell cytotoxicity | KB-3-1 viability, CellTiter-Glo ATP luminescence, 72 h | Potency, µM (top dose mostly 46.1 µM), usual class: cytotoxic | actives 1.4% (n = 400,000); note: potency is the fitted concentration of half-maximal effect; % is set by controls: 0 for no effect and ±100 for the full control effect; nearly all actives have a fitted effect of over 60% in size
#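 Multi-concentration cytotoxicity screen in KB-3-1 cells grown in DMEM lacking phenol red with 10% FBS. After 72 h at 37 °C with compound, ATP-dependent luminescence was recorded.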
# * = called active by the depositor; i = inactive; ? = inconclusive; / = no result given. Unless noted, calls come from the whole dose curve; as a rule, active = well fitted curve in the direction sought with a large enough effect; inconclusive = small, poorly fitted or top-dose-only effect, or another doubt; inactive = no such curve, though single readings can be large; an effect the other way counts as inactive or inconclusive.
SMILES,Giardia killer,MCF10A rereplic,KB-V1 cytotox,SW480 rerep,ASM inhibitor,KB-3-1 cytotox
O=C(CSc1nc(-c2cccc(Cl)c2)nc2cc(=O)[nH]n12)Nc1ccccc1,/,/,?,/,/,i
O=C1Cc2cc(S(=O)(=O)N3CCN(c4cccc(Cl)c4)CC3)ccc2N1,-15,21%,i,17%,-5%,i
CCOP(=O)(OCC)c1nc(/C=C/c2ccccc2)oc1NCc1ccccc1,-6,?,?,21µM*,i,?
CC(C)(C)n1c(O)c2n(c1=O)Cc1ccccc1N=C2c1ccccc1,/,/,i,/,/,i
Cc1ccc2nc(-c3cccc(NS(C)(=O)=O)c3)cc(-c3ccccc3)c2c1,44,?,18µM*,?,?,?
Cc1ccccc1N1C(=O)c2cccc3c(N(C)CCO)ccc(c23)C1=O,1,-4%,18µM*,?,8%,i
CCOc1ccc(-c2nc(-c3ccc(OC)cc3)no2)cc1OCC,-9,3%,13µM*,-10%,-5%,i
OCCNCc1cc(Br)ccc1OCc1ccc(Cl)cc1Cl,-19,?,15µM*,?,-3%,?
C#CCOCCOCCOCCNc1nc(N2CCN(C(=O)CCCCCCCCCCNC(=O)Cn3cc(C[C@@H](C)O)nn3)CC2)nc(N2CCN(C(=O)CCCCCCCCCCNC(=O)[C@H](CO)n3cc(CCCSC)nn3)CC2)n1,9,6.5µM*,?,8%,-2%,i
Cc1ccc(C)c(CN2C(=O)c3ccccc3S(=O)c3ccc(C(=O)NCc4ccccc4)cc32)c1 (centres undefined),/,/,i,/,/,i
COc1ccc(S(=O)(=O)N2CCC(C(=O)c3ccc4c(c3)OCCO4)CC2)cc1,-6,-6%,i,2%,-2%,?
Cc1cc(/C=N/n2cnnc2)c(C)n1-c1ccc(OCc2ccccc2F)cc1,-12,-5%,i,6%,-4%,?
C=C(CC[C@]12OC(C(=O)O)C(O)(C(=O)O)C(C(=O)O)(O1)C(OC(=O)/C=C/[C@@H](C)C[C@@H](C)CC)C2O)[C@@H](OC(C)=O)[C@H](C)Cc1ccccc1 (some centres undefined),/,/,i,/,/,i
CCSc1nc2c(c(=O)[nH]c(=O)n2C)n1Cc1ccc(Cl)cc1,13,5%,7.3µM*,0%,0%,?
CCCCCn1c(=NC(=O)c2cccnc2)c(C#N)cc2c(=O)n3cccc(C)c3nc21,8,13µM*,i,8.2µM*,i,i
Cc1c(NC(=O)C(C)(C)Oc2ccc(Cl)cc2)cccc1-c1nc2ncccc2o1,/,/,i,/,/,i
Cn1nc(-c2ccccn2)nc2c(=O)n(C)c(=O)nc1-2,-7,2.9µM*,i,0.82µM*,4%,?
COc1ccc(-n2cnc3cc(C(=O)NC4CCCCCC4)ccc32)cc1,/,/,i,/,/,i
c1ccc(C2=Nn3c(nnc3-c3n[nH]c4c3CCC4)SC2)cc1,-11,?,?,-6%,-18%,i
Cc1ccc(NC(=O)Nc2nnc(N(C)Cc3ccccc3)s2)cc1,/,/,i,/,/,i
CCCCC(=O)N(Cc1ccc(-c2ccccc2-c2nn[nH]n2)cc1)C(C(=O)O)C(C)C (centres undefined),/,-1%,/,-5%,/,/
CN(C)S(=O)(=O)N(CC(=O)Nc1ccc(F)c(F)c1)c1ccccc1,16,3%,21µM*,-9%,2%,i
Brc1ccc(C2C3=C(Nc4ncnn42)c2ccccc2OC3c2ccncc2)cc1 (centres undefined),5,?,21µM*,?,195%,?
S=C(NCc1ccccc1)NCc1ccccc1Cl,-10,0%,i,-10%,-4%,i
COc1ccc(/C=N/NC(=O)c2sccc2C)c2ccccc12,-4,12µM*,i,?,129%,i
SMILES,Giardia killer,MCF10A rereplic,KB-V1 cytotox,SW480 rerep,ASM inhibitor,KB-3-1 cytotox
COC(=O)[C@@]12C[C@@H](CC(=O)NCCc3ccccc3OC)C(=O)N(Cc3ccco3)C1=CCC(C)(C)C2,/,/,15µM*,/,/,i
Cc1nc2ccc(NC(=O)CSc3ccccc3)cc2s1,-20,-2%,i,7%,-1%,i
C=C1C=C(C(F)F)n2ncc(C(=O)NCc3ccccc3OC)c2N1,/,/,i,/,/,i
O=P(NCc1ccccc1)(OCc1ccccc1)OCc1ccccc1,16,18%,9.2µM*,-3%,1%,i
NC(=O)Cn1c(=O)n(CCc2ccccc2)c(=O)c2c3c(sc21)CCCC3,-1,-6%,4.1µM*,?,5%,i
CCCn1nnc(NC(=O)c2ccccc2Br)n1,8,18µM*,i,5.2µM*,2%,i
CCC(C(=O)OCc1cc(=O)n2nc(CCOC)sc2n1)c1ccccc1 (centres undefined),/,/,i,/,/,i
Cc1ncc([N+](=O)[O-])n1CCOC(=O)Nc1ccc([N+](=O)[O-])cc1,-83*,7%,i,-2%,-2%,i
Cc1ccc(OCC(=O)Nc2cc(-c3nn4c(C)nnc4s3)ccc2C)cc1,6,-4%,?,-9%,1%,18µM*
O=C(/C=C/c1ccco1)NC(=S)Nc1nc(-c2ccc(Cl)cc2)cs1,-19,21µM*,?,-2%,-6%,?
CCOc1ccc(S(=O)(=O)N2CCN(c3c(C)cccc3C)CC2)c2ccccc12,/,/,?,/,/,i
Cc1cc(C(=O)N/N=C/c2ccc3c(c2)OCO3)c(C)o1,21,-49%,?,-49%,2%,i
Cc1cc(C)c(S(=O)(=O)ON2C(=O)c3ccccc3C2=O)cc1C,5,7.3µM*,i,?,-3%,i
Cc1ccc(/C=C2\SC(=S)N(C3CCS(=O)(=O)C3)C2=O)cc1 (centres undefined),30,11%,i,0.0052µM*,-2%,i
O=C(CN1CCN(Cc2ccc3c(c2)OCO3)CC1)Nc1cc(S(=O)(=O)N2CCCC2)ccc1Cl,-5,?,?,9%,2%,i
CC1(C)CCC(c2ccc(Cl)cc2)=C(CN2CCN(c3ccc(C(=O)NS(=O)(=O)c4ccc(N[C@H](CCN5CCOCC5)CSc5ccccc5)c(S(=O)(=O)C(F)(F)F)c4)cc3)CC2)C1,/,/,i,/,/,i
Nc1nc(Br)c2ccccc2c1-c1ccccc1,26,22µM*,i,?,293%,i
CCOC(=O)CN1N=C(/C=C/c2ccccc2)CCC1=O,3,1%,i,-3%,0%,i
COc1ccccc1CCNCc1ccc(OC)c(OCc2ccccc2)c1,-2,2%,4.6µM*,?,0%,?
CC(C(=O)NCc1ccccc1Cl)n1ccc2cc(S(=O)(=O)N3CCCCC3)ccc21 (centres undefined),/,/,i,/,/,i
CC(C)COc1nc2ccccc2nc1C(C#N)C(=O)NC1CCCCC1 (centres undefined),-5,5.8µM*,i,2%,-1%,i
O=C1CC(N2CCN(Cc3ccccc3)CC2)C(=O)N1CCc1ccccc1 (centres undefined),5,26µM*,i,-5%,5%,i
